Read-out in experiment [1]: E-selectin (Homo sapiens) (UniProt P16581)
Briefly: BSK_3C_Eselectin: BioMAP Diversity Plus: 3C Assay for Eselectin Biomarker Activity (AID 2283015).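 On outcome: cell surface E-selectin protein quantified by ELISA 24 h after dosing.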 Particulars: primary human endothelial cells (HUVEC); actives raise or lower the signal. The gist of the method: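 Human vascular endothelium from umbilical vein is exposed to test chemicals for 24 h. E-selectin levels are read by ELISA and compared with DMSO controls.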

Read-out in experiment [2]: Interleukin-1 alpha (IL1a), IL1A (gene 3552)
As to the kind of experiment: BSK_BE3C_IL1a: BioMAP Diversity Plus: BE3C Assay for Interleukin-1 alpha (IL1a) Biomarker Activity (AID 2283016). Particulars: primary human bronchial epithelial cells; actives raise or lower the signal. The gist of the method: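 Measured in human lung primary bronchial epithelial cells: IL-1a by ELISA at 24 h after dosing, with bidirectional fitting against DMSO.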

Read-out in experiment [3]: Monocyte Chemoattractant Protein-1 (MCP1), CCL2 (gene 6347)
Briefly: BSK_3C_MCP1: BioMAP Diversity Plus: 3C Assay for Monocyte Chemoattractant Protein-1 (MCP1) Biomarker Activity (AID 2283017). The note with it: primary human endothelial cells (HUVEC); actives raise or lower the signal. In a few lines:
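Endothelial cells from human umbilical vein are dosed with chemical, cultured 24 h, then assayed for MCP-1 by ELISA; both increases and decreases are modelled against DMSO controls.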

Read-out in experiment [4]: Monocyte Chemoattractant Protein-1 (MCP1), CCL2 (gene 6347)
As to the kind of experiment: BSK_4H_MCP1: BioMAP Diversity Plus: 4H Assay for Monocyte Chemoattractant Protein-1 (MCP1) Biomarker Activity (AID 2283018). Particulars: primary human endothelial cells (HUVEC); actives raise or lower the signal. The gist of the method: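 Primary human umbilical vein endothelium is exposed to chemical for 24 h before MCP-1 is assayed by ELISA. Concentration-response fitted bidirectionally relative to DMSO.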

Read-out in experiment [5]: Interleukin-8 (IL8), CXCL8 (gene 3576)
As to the kind of experiment: BSK_3C_IL8: BioMAP Diversity Plus: 3C Assay for Interleukin-8 (IL8) Biomarker Activity (AID 2283020). The note with it: primary human endothelial cells (HUVEC); actives raise or lower the signal. The gist of the method:
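Using DMSO-treated wells as the baseline, bidirectional curve fitting was applied to ELISA-measured IL-8 from human umbilical vein endothelial cultures sampled 24 h after compound addition.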

Read-out in experiment [6]: Monokine induced gamma interferon (MIG), CXCL9 (gene 4283)
Briefly: BSK_3C_MIG: BioMAP Diversity Plus: 3C Assay for Monokine induced gamma interferon (MIG) Biomarker Activity (AID 2283021).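 On AC50: MIG protein level measured by immunoassay in the treated endothelial cultures.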 Particulars: primary human endothelial cells (HUVEC); actives raise or lower the signal. The gist of the method: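 ELISA-measured MIG in dosed HUVEC 3C cultures at 24 h, analysed by bidirectional fitting with DMSO defining baseline activity.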

In experiment [7] the target is human Vitamin D Receptor (VDR), VDR (gene 7421) (UniProt P11473). As to the kind of experiment: ATG_VDR_TRANS: Attagene TRANS-FACTORIAL HepG2 Assay for human Vitamin D Receptor (VDR) (AID 2283022; active means hit-call score of the fitted dose curve at least 0.9, where 1 is the maximum). In a few lines: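 Fluorescence of labelled reporter cDNA fragments, resolved by capillary electrophoresis, gives mRNA induction after 24 h treatment of HepG2 cells carrying transfected Gal4-fusion reporter units. Activity is fitted in the positive direction with DMSO as baseline.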
Sequence of human Vitamin D Receptor (VDR), VDR (gene 7421) (P11473 whole entry, looked up, the tested form may be a part): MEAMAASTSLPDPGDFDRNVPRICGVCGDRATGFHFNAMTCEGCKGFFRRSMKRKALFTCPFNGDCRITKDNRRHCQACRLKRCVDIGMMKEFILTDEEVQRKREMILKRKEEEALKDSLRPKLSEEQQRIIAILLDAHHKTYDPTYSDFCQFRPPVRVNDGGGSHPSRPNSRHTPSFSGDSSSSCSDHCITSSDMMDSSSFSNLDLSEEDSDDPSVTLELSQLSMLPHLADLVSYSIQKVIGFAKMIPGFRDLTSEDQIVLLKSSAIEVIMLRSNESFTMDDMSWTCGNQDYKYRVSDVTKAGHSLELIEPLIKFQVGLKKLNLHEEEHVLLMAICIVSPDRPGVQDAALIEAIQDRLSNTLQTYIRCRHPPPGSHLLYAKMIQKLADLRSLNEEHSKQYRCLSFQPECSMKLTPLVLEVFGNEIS

A short description of experiment [8]: BSK_3C_SRB: Viability Assessment in the BioMAP Diversity Plus: 3C Assay (AID 2283023).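 Further: fitted both ways against DMSO so a hit may be signal rise or drop.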 The note with it: primary human endothelial cells (HUVEC). The gist of the method: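 Cells were dosed with chemical, cultured 24 h, fixed with 10% TCA, stained with 0.1% SRB and read at 560 nm. Human umbilical vein endothelium was used; DMSO served as negative control and baseline.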

Read-out in experiment [9]: Matrix Metallopeptidase 1 (MMP1), MMP1 (gene 4312)
Briefly: BSK_BE3C_MMP1: BioMAP Diversity Plus: BE3C Assay for Matrix Metallopeptidase 1 (MMP1) Biomarker Activity (AID 2283024). The note with it: primary human bronchial epithelial cells; actives raise or lower the signal. In a few lines: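 In this multiplexed primary-cell system, human bronchial epithelium received chemicals for 24 h before an ELISA for MMP1. Values reflect bidirectional fits normalised to the DMSO baseline.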

Experiment [10] can be described thus: BSK_3C_Vis: BioMAP Diversity Plus: 3C Assay for Morphology Visualization (AID 2283025).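 Further: fitted both ways so gain or loss versus DMSO counts.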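 On AC50: light microscopy image of cell morphology used as background control.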 The note with it: primary human endothelial cells (HUVEC). In a few lines: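 Light-microscopy morphology readout, 24 h exposure, human primary umbilical vein endothelium; analysed relative to DMSO with bidirectional fitting.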
Read-out in experiment [11]: Pselectin, SELP (gene 6403)
Briefly: BSK_4H_Pselectin: BioMAP Diversity Plus: 4H Assay for Pselectin Biomarker Activity (AID 2283026). The note with it: primary human endothelial cells (HUVEC); actives raise or lower the signal. The gist of the method: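 Bidirectional fits against DMSO gave the endpoint. Cells: primary human umbilical vein endothelium, chemical-treated for 24 h before ELISA detection of P-selectin.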

Experiment [12] in a line: BSK_4H_SRB: Viability Assessment in the BioMAP Diversity Plus: 4H Assay (AID 2283027).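 Further: cells exposed to compound for 24 h before staining.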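 On AC50: curves fitted both ways versus DMSO so AC50 may be loss or gain.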 The note with it: primary human endothelial cells (HUVEC). The gist of the method:
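Cytotoxicity read-out in primary human endothelial cells: after 24 h compound exposure, cells were TCA-fixed (10%), stained with 0.1% SRB and absorbance taken at 560 nm. Values fitted in both directions relative to DMSO.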

Experiment [13] in a line: BSK_BE3C_SRB: Viability Assessment in the BioMAP Diversity Plus: BE3C Assay (AID 2283028).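 On AC50: fitted both ways so AC50 may mark signal gain or loss versus DMSO.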 Particulars: primary human bronchial epithelial cells. In a few lines:
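Overt cytotoxicity was assessed as total protein in confluent human primary bronchial epithelial cultures 24 h after chemical addition, using 0.1% sulforhodamine B staining read at 560 nm.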

Read-out in experiment [14]: Thrombomodulin, THBD (gene 7056)
As to the kind of experiment: BSK_3C_Thrombomodulin: BioMAP Diversity Plus: 3C Assay for Thrombomodulin Biomarker Activity (AID 2283029). The note with it: primary human endothelial cells (HUVEC); actives raise or lower the signal. In a few lines:
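In a multiplexed primary-cell system, human umbilical vein endothelium received chemical and was assayed 24 h later for thrombomodulin by ELISA. Parallel cultures were SRB-stained (0.1% SRB after 10% TCA fixation, read at 560 nm) to flag cytotoxicity.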

Read-out in experiment [15]: Urokinase-type plasminogen activator receptor (uPAR), PLAUR (gene 5329)
As to the kind of experiment: BSK_4H_uPAR: BioMAP Diversity Plus: 4H Assay for Urokinase-type plasminogen activator receptor (uPAR) Biomarker Activity (AID 2283030). Particulars: primary human endothelial cells (HUVEC); actives raise or lower the signal. In a few lines: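 Chemicals are dosed onto human vascular endothelial primary cells (umbilical vein). After 24 h, uPAR is read by ELISA. Gain or loss of signal is fitted relative to DMSO.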

Read-out in experiment [16]: Vascular endothelial growth factor receptor 2 (Homo sapiens) (UniProt P35968)
As to the kind of experiment: BSK_4H_VEGFRII: BioMAP Diversity Plus: 4H Assay for Vascular endothelial growth factor receptor 2 (VEGFR2) Biomarker Activity (AID 2283031).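 On AC50: cell-surface VEGFR2 protein level quantified by ELISA.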 The note with it: primary human endothelial cells (HUVEC); actives raise or lower the signal. In a few lines:
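VEGFRII levels on human vascular endothelial primary cells were determined by ELISA at 24 hours post-dosing, with gain- or loss-of-signal fitted against DMSO controls.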

Read-out in experiment [17]: Human Leukocyte Antigen - DR isotype (HLADR), HLA-DRA (gene 3122)
As to the kind of experiment: BSK_3C_HLADR: BioMAP Diversity Plus: 3C Assay for Human Leukocyte Antigen - DR isotype (HLADR) Biomarker Activity (AID 2283019).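 On outcome: ELISA of cell-surface HLA-DR on HUVEC 24 h after dosing.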 The note with it: primary human endothelial cells (HUVEC); actives raise or lower the signal. The gist of the method: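 Endothelial cells from human umbilical vein are treated with test chemical; after 24 h, HLA-DR levels are measured by ELISA. Data are fitted in both directions using DMSO as the baseline.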

The target of experiment [18] is human Thyroid Receptor alpha (THRa1), THRA (gene 7067) (UniProt P10827). As to the kind of experiment: ATG_THRa1_TRANS: Attagene TRANS-FACTORIAL HepG2 Assay for human Thyroid Receptor alpha (THRa1) (AID 2283014; active means hit-call score of the fitted dose curve at least 0.9, where 1 is the maximum). The gist of the method:
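First, HepG2 cells receive multiple GAL4-UAS reporter units and the chimeric receptor. They are then dosed for 24 h, after which RNA is reverse-transcribed, amplified, labelled, HpaI-cut and sized by capillary electrophoresis; gain relative to DMSO is scored.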

Experiment [19] concerns the target human Retinoid X Receptor beta (RXRb), RXRB (gene 6257) (UniProt P28702). Briefly: ATG_RXRb_TRANS: Attagene TRANS-FACTORIAL HepG2 Assay for human Retinoid X Receptor beta (RXRb) (AID 2283013; active means hit-call score of the fitted dose curve at least 0.9, where 1 is the maximum). In a few lines:
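After a 24 h incubation with test chemical, transfected HepG2 cells carrying NR-Gal4 fusions and GAL4-UAS reporter transcription units yield RNA whose reporter cDNA is FAM-labelled, HpaI-cut and sized by capillary electrophoresis; increases over DMSO are scored.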

In PubChem BioAssay (EPA / NIEHS) one finds outcome and AC50 data, which are given here for eight compounds.

In general, AC50 refers to the concentration giving half of the maximal activity seen.

Results filed as inconclusive are left out. Calls of active or inactive are those of the source. How the source made its calls, unless noted: active means hit-call score of the fitted dose curve at least 0.9, where 1 is the maximum; inactive means score below 0.9.

Sequence of E-selectin (Homo sapiens) (P16581 whole entry, looked up): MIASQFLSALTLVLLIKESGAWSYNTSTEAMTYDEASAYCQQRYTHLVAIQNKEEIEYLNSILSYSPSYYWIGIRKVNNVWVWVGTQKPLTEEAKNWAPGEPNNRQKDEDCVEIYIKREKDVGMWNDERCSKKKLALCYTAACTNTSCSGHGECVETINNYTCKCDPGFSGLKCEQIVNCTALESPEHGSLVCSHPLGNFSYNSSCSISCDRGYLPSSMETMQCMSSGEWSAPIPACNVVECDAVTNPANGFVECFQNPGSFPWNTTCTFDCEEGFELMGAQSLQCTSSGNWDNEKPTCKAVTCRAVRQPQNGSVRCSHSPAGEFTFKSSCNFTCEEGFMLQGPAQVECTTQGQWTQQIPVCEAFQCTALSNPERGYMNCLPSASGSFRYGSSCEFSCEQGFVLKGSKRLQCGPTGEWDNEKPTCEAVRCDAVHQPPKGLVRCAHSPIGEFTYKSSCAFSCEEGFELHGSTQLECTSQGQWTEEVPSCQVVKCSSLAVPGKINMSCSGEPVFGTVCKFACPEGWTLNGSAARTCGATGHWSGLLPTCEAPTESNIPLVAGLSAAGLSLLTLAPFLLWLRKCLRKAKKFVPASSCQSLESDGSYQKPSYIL
Sequence of human Thyroid Receptor alpha (THRa1), THRA (gene 7067) (P10827 whole entry, looked up, the tested form may be a part): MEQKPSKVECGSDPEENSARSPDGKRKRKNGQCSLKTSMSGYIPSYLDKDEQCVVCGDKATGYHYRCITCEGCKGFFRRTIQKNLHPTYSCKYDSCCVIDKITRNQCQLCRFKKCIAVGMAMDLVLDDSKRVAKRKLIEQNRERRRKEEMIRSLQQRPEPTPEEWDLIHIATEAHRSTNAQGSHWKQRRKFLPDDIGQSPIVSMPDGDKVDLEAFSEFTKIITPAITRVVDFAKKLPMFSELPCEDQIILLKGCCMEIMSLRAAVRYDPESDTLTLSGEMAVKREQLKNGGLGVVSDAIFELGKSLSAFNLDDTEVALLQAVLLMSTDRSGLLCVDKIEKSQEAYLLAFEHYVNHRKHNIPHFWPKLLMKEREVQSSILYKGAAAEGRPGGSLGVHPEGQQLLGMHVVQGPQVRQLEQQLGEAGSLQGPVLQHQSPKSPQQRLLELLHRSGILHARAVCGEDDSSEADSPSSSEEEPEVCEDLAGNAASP
Sequence of human Retinoid X Receptor beta (RXRb), RXRB (gene 6257) (P28702 whole entry, looked up, the tested form may be a part): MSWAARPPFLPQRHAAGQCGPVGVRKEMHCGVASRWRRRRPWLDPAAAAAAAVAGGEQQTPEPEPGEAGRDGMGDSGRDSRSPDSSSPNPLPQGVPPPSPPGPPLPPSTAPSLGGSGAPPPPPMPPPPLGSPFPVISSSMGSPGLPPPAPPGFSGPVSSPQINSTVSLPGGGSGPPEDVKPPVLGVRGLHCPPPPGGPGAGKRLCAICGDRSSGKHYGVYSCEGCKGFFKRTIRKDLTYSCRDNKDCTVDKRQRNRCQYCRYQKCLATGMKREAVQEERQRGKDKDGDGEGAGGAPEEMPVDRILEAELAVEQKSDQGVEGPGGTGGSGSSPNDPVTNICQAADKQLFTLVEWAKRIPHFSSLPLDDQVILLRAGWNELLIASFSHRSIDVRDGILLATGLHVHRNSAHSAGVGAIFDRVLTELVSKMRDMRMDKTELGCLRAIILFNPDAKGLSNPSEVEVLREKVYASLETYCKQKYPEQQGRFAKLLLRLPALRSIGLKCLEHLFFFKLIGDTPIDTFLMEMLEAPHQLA

For the compound `COc1ccc(S(=O)(=O)N2C(=O)[C@@](c3ccccc3OC)(N3C[C@H](O)C[C@H]3C(=O)N(C)C)c3cc(Cl)ccc32)c(OC)c1`, the outcome in experiment [1], in [2], in experiment [4], in [6], in [7] and in experiment [9] was inactive. The result in experiment [11], in experiment [13], in experiment [14] and in experiment [16] was inactive. Also, the AC50 in [3] is 20 µM (active); in experiment [5], 31.5 µM (active); in experiment [8], 27 µM (active); in experiment [10], 39 µM (active); in [12], 29.3 µM (active); in experiment [15], 8.31 µM (active).
With `CN[C@H]1CC[C@@H](c2ccc(Cl)c(Cl)c2)c2ccc(S(N)(=O)=O)cc21`, the AC50 in experiment [1] is 30.6 µM (active); in [2], 30.3 µM (active); in [3] it was 27.5 µM (active); in experiment [4] it was 20 µM (active); in experiment [17], 14.7 µM (active); in experiment [5], 23.9 µM (active). The half-maximal activity concentration (AC50) in [6] is 37.8 µM (active); in experiment [8] it was 16 µM (active); in experiment [9] it was 31.8 µM (active); in [10] it was 14.4 µM (active); in experiment [11] it was 9.02 µM (active); in experiment [12] it was 18.2 µM (active). Also, the AC50 was 34 µM (active) in [13], 4.65 µM (active) in experiment [14], 20 µM (active) in experiment [15] and 20 µM (active) in experiment [16].
As for `C[C@]12C=CC(=O)C=C1CC[C@@H]1[C@@H]2C(=O)C[C@@]2(C)[C@H]1CC[C@]2(O)C(=O)CO`, the compound was called inactive in experiment [18], in [1], in experiment [2], in experiment [3], in [4] and in [5]. In addition, the outcome in experiment [6], in experiment [7], in experiment [8], in [9], in experiment [10] and in experiment [11] was inactive. Further, the outcome in experiment [12], in experiment [13], in experiment [14], in experiment [15] and in experiment [16] was inactive.
For the compound `OC[C@@H](O)[C@@H](O)[C@H](O)[C@H](O)CO`, the outcome in experiment [1], in [2], in experiment [3], in experiment [4], in experiment [17] and in experiment [5] was inactive. For the same compound, the result in experiment [6], in experiment [8], in experiment [9], in experiment [10], in [11] and in [12] was inactive. For the same compound, the result in experiment [14], in [15] and in [16] was inactive.
Regarding `CC(C)c1ccc(C(=O)N=C(N)N)cc1S(C)(=O)=O`, the compound was classed as inactive in [18], in experiment [1], in experiment [2], in [3], in [4] and in experiment [17]. Moreover, the outcome in experiment [5], in experiment [6], in experiment [8], in experiment [9], in experiment [10] and in experiment [11] was inactive. Besides, the result in experiment [12], in experiment [14], in experiment [15] and in experiment [16] was inactive.
Consider `CNC(=O)[C@H]1O[C@@H](n2cnc3c(NCc4cc(Cl)ccc4OCc4cc(C)no4)ncnc32)[C@H](O)[C@@H]1N`, for which the outcome in [19], in experiment [1], in experiment [2], in [3], in experiment [4] and in [17] was inactive. The result in experiment [5], in experiment [6], in experiment [7], in experiment [8], in experiment [9] and in experiment [10] was inactive. Also, the result in [11], in experiment [12], in experiment [13], in experiment [14], in experiment [15] and in experiment [16] was inactive.
Turning to `COc1cc(-c2nc(NC(=O)c3cc4cc(C)cc(C)c4n3CC(=O)O)sc2CCC2CCCCC2)c(OC)cc1Cl`, the compound was classed as inactive in experiment [18] and in experiment [7]. Also, the half-maximal activity concentration (AC50) is 5.53 µM (active) in [1]; 3.38 µM (active) in experiment [2]; 2.91 µM (active) in [3]; 5.38 µM (active) in experiment [4]; 5.83 µM (active) in [5]; 5.26 µM (active) in experiment [6]. The concentration at half-maximal activity (AC50) in experiment [8] was 2.92 µM (active); in experiment [9] it was 4.37 µM (active); in experiment [10], 4.08 µM (active); in [11], 3.63 µM (active); in experiment [12], 4.62 µM (active); in experiment [13], 3.12 µM (active). The AC50 in experiment [14] was 23.6 µM (active); in [15], 4.62 µM (active); in experiment [16] it was 4.37 µM (active).
As to `CCCCCCCC=O`, the result in experiment [19], in experiment [1], in experiment [2], in experiment [3], in experiment [4] and in [5] was inactive. The result in [6], in [7], in experiment [8], in [9], in experiment [10] and in experiment [11] was inactive. Besides, the outcome in experiment [12], in [14], in [15] and in [16] was inactive.
